Screening results deposited in PubChem BioAssay by National Center for Advancing Translational Sciences (NCATS).
Shown is part of a subset that was picked to be rich in hits.
Cycloheximide cs: affects cycloheximide protein synthesis inhibition readout, counter-screen. cell reporter, cycloheximide protein synthesis inhibition counterscreen. max response, %. 300,000 compounds, 12% hits. AID 2314; in the data active means max response mostly above about 13%, no sharp cut-off; inactive means mostly below about 14%; further: read at 38.3 µM for the half of the compounds with a filed dose
Shiga toxin inh: Shiga toxin inhibition; Vero cells, Shiga toxin protein synthesis inhibition reporter; inhibition, % at 38.7 µM; 290,000 compounds, 9.2% hits; AID 2315; in the data active means inhibition mostly above about 28%, no sharp cut-off; inactive means mostly below about 43%
NS1 inh: blocks influenza NS1 protein function | 270,000 compounds, 0.4% hits | Potency, µM (series often up to 46.1 µM); further: actives are rising curves; nearly all actives have a fitted effect of over 50% in size
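Growth recovery, yeast-based: influenza A NS1 expressed in S. cerevisiae causes slow growth, and suppressors are detected by OD600. The parent strain without NS1 is used as positive control.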
Tb PYK inh: blocks Trypanosoma brucei pyruvate kinase; Q57TT1; TbPYK enzyme, Kinase-Glo Plus ATP luminescence, 45 min; Potency, µM (highest dose often 76.8 µM), most hits filed as inhibitors; 410,000 compounds, 0.12% hits; AID 624173; active means well fitted curve in the direction sought with a large enough effect; inconclusive means small, poorly fitted or top-dose-only effect, or another doubt; inactive means no such curve, though single readings can be large; an effect the other way counts as inactive or inconclusive; further: nearly all actives have a fitted effect of over 50% in size
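Luminescence from Kinase-Glo Plus, added after a 45-minute room-temperature reaction, served as the end-point read-out. The enzyme and substrate were preincubated with compound before ADP (130 uM final) initiated turnover. Concentration-effect curves came from normalized qHTS data.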
LmPK inhibitor: blocks Leishmania mexicana pyruvate kinase activity; 290,000 compounds, 0.37% hits; purified LmPK, Kinase-Glo ATP luminescence, 1 h; Potency, µM (doses to about 57.5 µM), usual class: inhibitors; active means well fitted curve in the direction sought with a large enough effect; inconclusive means small, poorly fitted or top-dose-only effect, or another doubt; inactive means no such curve, though single readings can be large; an effect the other way counts as inactive or inconclusive
Target sequence (Q27686 whole entry, looked up): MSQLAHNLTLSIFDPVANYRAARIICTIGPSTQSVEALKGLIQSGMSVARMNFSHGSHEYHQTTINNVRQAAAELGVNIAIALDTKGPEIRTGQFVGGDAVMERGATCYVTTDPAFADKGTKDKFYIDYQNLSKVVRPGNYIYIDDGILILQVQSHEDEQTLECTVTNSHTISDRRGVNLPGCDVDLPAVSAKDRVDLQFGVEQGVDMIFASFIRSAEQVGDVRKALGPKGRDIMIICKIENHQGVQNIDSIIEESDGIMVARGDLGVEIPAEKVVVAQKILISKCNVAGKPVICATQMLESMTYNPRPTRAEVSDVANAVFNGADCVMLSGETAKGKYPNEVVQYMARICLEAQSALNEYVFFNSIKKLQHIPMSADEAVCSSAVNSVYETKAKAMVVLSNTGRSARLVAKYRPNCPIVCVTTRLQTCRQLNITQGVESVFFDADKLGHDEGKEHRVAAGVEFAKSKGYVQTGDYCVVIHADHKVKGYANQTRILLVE
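0.1 nM LmPK, 0.5 mM PEP, 0.1 mM ADP; 50 mM imidazole pH 7.2, 7 mM MgCl2, 50 mM KCl; 1 h RT. Kinase-Glo luminescence readout, normalized to no-enzyme (full inhibition) and uninhibited wells.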
SARS PLpro yeast: SARS-CoV PLP inhibition in yeast | S. cerevisiae expressing SARS-CoV PLpro, growth rescue | Potency, µM (doses to about 32.9 µM), usual class: activators | 330,000 compounds, 0.19% hits | AID 485353; further: nearly all actives have a fitted effect of over 55% in size
A number is an active result; [ ] = dose if it differs, or a comment. Unless noted, the call rests on the fitted dose curve.

`CCc1ccccc1N1C(=O)[C@@H]2Cc3ccccc3CN2C1=O` gave Cycloheximide cs inactive, Shiga toxin inh inactive, NS1 inh inactive, Tb PYK inh inactive, LmPK inhibitor inactive and SARS PLpro yeast inactive.
For COC(=O)C1=C(C(=O)OC)[C@@H]2Nc3ccccc3[C@@]23C[C@@H](C(=O)OC)N(S(=O)(=O)c2ccc(OC)cc2)C3=N1 the results were LmPK inhibitor inactive[11.5 µM].
CC1=C/C(=N\OS(=O)(=O)c2ccccc2)C(C(C)C)=CC1=O was read as Cycloheximide cs 21, Shiga toxin inh inactive, NS1 inh inactive, Tb PYK inh inactive, LmPK inhibitor inactive and SARS PLpro yeast inactive.
COc1cccc(-c2cc(C(=O)NCc3cccs3)no2)c1 was read as Cycloheximide cs 61, Shiga toxin inh 104, NS1 inh inactive, Tb PYK inh inactive, LmPK inhibitor inactive and SARS PLpro yeast inactive.
Screening CCC(=O)Nc1nnc(SCC(=O)Nc2ccc3c(c2)OCO3)s1 returned Cycloheximide cs inactive, Shiga toxin inh inactive, NS1 inh inactive, Tb PYK inh inactive, LmPK inhibitor inactive and SARS PLpro yeast inactive.
Cc1ccc(NC(=O)Cn2nnc3ccccc3c2=O)cc1C was read as Cycloheximide cs inactive, Shiga toxin inh inactive, NS1 inh inactive, Tb PYK inh inactive, LmPK inhibitor inactive and SARS PLpro yeast inactive.
Screening Cc1cc(C(=O)CCl)c(C)n1CCc1ccccc1 returned Cycloheximide cs inactive, Shiga toxin inh inactive, Tb PYK inh inactive, LmPK inhibitor inactive and SARS PLpro yeast inactive.
`Cc1cnc(C(=O)Nc2ccc(F)cc2)cn1` gave Cycloheximide cs 53, Shiga toxin inh 99, NS1 inh inactive, Tb PYK inh inactive, LmPK inhibitor inconclusive and SARS PLpro yeast inactive.
`CCN(C(=O)COc1ccc2ccc(=O)oc2c1)C1CCCCC1` gave Tb PYK inh inactive and SARS PLpro yeast inactive.
For CCOC(=O)CC(=O)Nc1nc2ccccc2s1 the results were Cycloheximide cs inactive, Shiga toxin inh inactive, NS1 inh inactive, Tb PYK inh inactive, LmPK inhibitor inactive and SARS PLpro yeast inactive.
Screening COc1ccc(CNC(=O)Cc2ccc(NC(=O)N3CCSc4ncccc43)cc2)cc1OC returned Tb PYK inh inactive[15.4 µM].
Screening COc1cc(NC(=O)COc2cccc(OC)c2)cc(OC)c1 returned Cycloheximide cs inactive, Shiga toxin inh inactive, NS1 inh inactive, Tb PYK inh inactive, LmPK inhibitor inactive and SARS PLpro yeast inactive.
`O=C(NCc1ccco1)c1cc(-c2ccc(Cl)cc2)on1` gave Cycloheximide cs 20, Shiga toxin inh inactive, NS1 inh inactive, Tb PYK inh inactive, LmPK inhibitor inactive and SARS PLpro yeast inactive.
Screening O=C(OCC(=O)N1CCCC1)c1cccs1 returned Cycloheximide cs 42, Shiga toxin inh 72, NS1 inh inactive, Tb PYK inh inactive, LmPK inhibitor inactive and SARS PLpro yeast inactive.
Screening COc1ccc(NC(=O)C[C@H]2C(=O)N(c3ccccc3)C[C@@H]2Cc2ccccc2)cc1 returned Tb PYK inh inactive.
`O=C(N/N=C/c1sc(=O)[nH]c1-[n+]1ccc2ccccc2c1)c1ccccc1[O-]` gave Cycloheximide cs 27.1, Shiga toxin inh 48.4, NS1 inh inactive, Tb PYK inh inactive, LmPK inhibitor inactive and SARS PLpro yeast inactive.
`COc1ccc(C2CC(=O)N3CN(C4CCCCC4)CSC3=C2C#N)cc1` (centres undefined) gave Tb PYK inh 22µM.
For O=C(NCCN1CCOCC1)c1cc(-c2cccc(Cl)c2)on1 the results were Cycloheximide cs inactive, Shiga toxin inh inactive, NS1 inh inactive, Tb PYK inh inactive, LmPK inhibitor inactive and SARS PLpro yeast inactive.
`CN(C)c1ccc(C(=O)NC2(N3CCC3=O)CCCC2)cc1` gave Cycloheximide cs 21.9, Shiga toxin inh inactive, NS1 inh inactive, Tb PYK inh inactive, LmPK inhibitor inactive and SARS PLpro yeast inactive.
O=C1C=C(c2cc3ccccc3o2)C[C@@H](c2ccc(F)cc2)C1 was read as Tb PYK inh inactive and SARS PLpro yeast inactive.
O=C(NCCc1ccccc1)Nc1cccc(Cl)c1 was read as Cycloheximide cs 49, Shiga toxin inh inactive, NS1 inh inactive, Tb PYK inh inactive, LmPK inhibitor inactive and SARS PLpro yeast inactive.
